HEK293 tox – qHTS of GLP-1 Receptor Inverse Agonists: Cytotox Screen; HEK293 cAMP-luciferase reporter cells, luminescence, 24 h; Potency, µM (titrated, usually from 38.3 µM), for the others: at the top dose activity change, negative = inhibition, most hits filed as inhibitors; 0.13% of 410,000 active; AID 624418, 2012;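 also: loss of luciferase light is scored as toxicity; % is scaled to controls: 0 for no effect and ±100 for the full control effect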
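Step one: seed cells (200 cells/uL, DMEM with 10% Nu serum, 1% pen-strep). Step two: 12-hour incubation at 37 deg C. Step three: pin 23 nL compound, incubate 24 hr. Step four: add luciferase reagent, read luminescence 12 min later.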
PTHR1 ag – qHTS for PTHR1 Agonists: Primary Screen; Parathyroid hormone/parathyroid hormone-related peptide receptor (Homo sapiens), Q03431; HEK293 GP2 PTHR1 cells, GloSensor cAMP luminescence, 1 h; Potency, µM (doses to about 115 µM), for inactives: at the highest dose activation, hits mostly activators; 0.075% of 410,000 active; AID 743266, 2014; also: nearly all actives have a fitted effect of over 55% in size
Target sequence (Q03431 whole entry, looked up): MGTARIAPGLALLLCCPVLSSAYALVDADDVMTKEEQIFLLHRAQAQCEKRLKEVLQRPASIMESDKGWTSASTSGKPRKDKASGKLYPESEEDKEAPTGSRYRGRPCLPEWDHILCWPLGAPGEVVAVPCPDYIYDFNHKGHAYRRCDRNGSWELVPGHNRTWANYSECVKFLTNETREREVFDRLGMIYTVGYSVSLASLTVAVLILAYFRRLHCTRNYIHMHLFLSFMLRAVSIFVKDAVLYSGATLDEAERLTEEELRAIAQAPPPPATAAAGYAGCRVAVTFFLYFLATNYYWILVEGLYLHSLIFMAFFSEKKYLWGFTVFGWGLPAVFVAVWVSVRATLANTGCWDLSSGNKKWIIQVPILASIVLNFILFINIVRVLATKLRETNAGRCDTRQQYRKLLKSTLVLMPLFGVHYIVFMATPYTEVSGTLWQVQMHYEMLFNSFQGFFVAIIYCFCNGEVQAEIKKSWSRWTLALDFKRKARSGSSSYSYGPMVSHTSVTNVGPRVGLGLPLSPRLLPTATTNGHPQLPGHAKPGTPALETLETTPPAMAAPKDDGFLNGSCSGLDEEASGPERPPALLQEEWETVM
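HEK-293-derived GP2 cells expressing PTHR1 and a GloSensor cAMP reporter, 3,000/well, plated overnight, given luciferin plus IBMX (each 0.5 mM as added) for 1 h at 37 °C, then compound for 1 h at 37 °C. Luminescence was read after 15 min at room temperature.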
GLP1R inv ag – qHTS of GLP-1 Receptor Inverse Agonists (Inhibition Mode). Glucagon-like peptide 1 receptor (Homo sapiens), P43220. HEK293 GLP-1R CRE-luciferase, luminescence, 24 h; GLP-1R form is constitutively active. Potency, µM (series often up to 38.3 µM), for inactives: at the highest dose activity change, negative = inhibition, hits mostly inhibitors. 1.6% of 410,000 active; also: % is scaled to controls: 0 for no effect and ±100 for the full control effect; nearly all actives have a fitted effect of over 55% in size
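Constitutively active GLP-1R drives a cAMP-responsive luciferase in stably transfected HEK293 cells; test compounds are added after overnight (12 h) attachment and left 24 hr, and signal loss in luminescence marks inhibition.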
GLP-1R agonist – qHTS of GLP-1 Receptor Agonists; Glucagon-like peptide 1 receptor (Homo sapiens), P43220; HEK293 GLP-1R CRE-luciferase, luminescence, 4-6 h; cells express a hypersensitive GLP-1R form; Potency, µM (titrated, usually from 45.6 µM), without a hit: at the top dose activation, most hits filed as activators; 0.007% of 380,000 active; AID 624172, 2012; also: % of control where 0% means no effect
* hit, by the source's call; i = inactive; ? = inconclusive; · = no result shown; [ ] = dose if it differs, or a comment. A selection: hits, their analogues and other compounds. The true share with any hit is near 1.7%. Calls follow the shape of the dose curve; as a rule, active = well fitted curve in the direction sought with a large enough effect; inconclusive = small, poorly fitted or top-dose-only effect, or another doubt; inactive = no such curve, though single readings can be large; an effect the other way counts as inactive or inconclusive. Potency is read from the fitted curve at half-maximal effect.

SMILES	HEK293 tox	PTHR1 ag	GLP1R inv ag	GLP-1R agonist
Cc1c(C(=O)NCCc2ccccc2)oc2ccccc12	-1%	-28%	?	12%
CCN1C(=O)[C@H]2[C@@H](c3ccc(-c4ccc5c(c4)OCO5)cc3)N[C@@](Cc3ccccc3)(C(=O)OC)[C@H]2C1=O	6%	14%	-25%	12%
CC(C)COc1ccc(CSCCNC(=S)Nc2ccccc2)cc1	4.5µM*	-57%	3.2µM*	2%
Cc1ccc(S(=O)(=O)NC(C)(C)C)cc1C(=O)OCC(=O)N1CCCC1=O	0%	i	7%	-5%
COc1ccc(-n2ncc3c(NC4CCCC4)ncnc32)cc1	-22%	-18%	7.9µM*	·
COc1ccc(-c2ccc(/C=N/NC(=O)Cc3nnc(N)s3)o2)cc1Cl	-44%	-5%	11µM*	-4%
CCCCCc1ccc(OCCOCCn2c[n+](C)c3ccccc32)c(CCCCC)c1	?	-48%	?	4%
O=C(Nc1ccccc1C(=O)Nc1nnc(C(F)(F)F)s1)c1ccccc1	3.2µM*	-40%	?	-6%
CC(=O)/C(=N/Nc1ccccc1[N+](=O)[O-])N1CCCc2ccccc21	?	-8%	10µM*	21%
CCCCN(CCCNC(=O)c1cc(Nc2cccc(SC)c2)nc2ccccc12)Cc1ccccc1	1%	-16%	?	·
O=C(NCC(c1cccs1)N1CCOCC1)c1cn(-c2ccccc2)nc1-c1ccccc1 (configuration not stated)	-9%	i	10µM*	3%
CC1(CCc2ccccc2)NC(=O)N(CC(=O)Nc2c(F)cccc2F)C1=O (configuration not stated)	-20%	-35%	-4%	2%
CCC(C)NC(=O)Cn1c(=O)ccc2cc(S(=O)(=O)N3CCCC3)ccc21 (configuration not stated)	-6%	-1%	0%	8%
O=C(Nc1ccccc1Cl)NN1CCCCCC1	1%	-6%	2µM*	27%
COc1ccc(C2CC(c3cccs3)=NN2C(=O)CSc2nc3ccccc3s2)cc1 (configuration not stated)	-3%	-7%	?	-7%
CC(C)CCn1c(-c2nonc2N)nc2ccccc21	-15%	-10%[57.5 µM]	2.2µM*	1%
COC(=O)c1cccnc1NC(=S)NNC(=O)c1ccccc1	7%	-1%[57.5 µM]	-2%	16%
O=C1C(Cl)=C(NCCN2CCCCC2)C(=O)c2ccccc21	?	-82%	11µM*	-7%
COc1ccc(CNC(=O)/C=C/c2ccccc2[N+](=O)[O-])cc1	-8%	i	15%	-2%
CN(C)Cc1cn(CCC(=O)O)c2ccccc12	-11%	-4%[57.5 µM]	0%	2%
COC(=O)c1ccc(NC(=S)NC2CCCCC2C)cc1 (configuration not stated)	?	-7%	10µM*	0%
OC(c1ccccc1)(c1nc(/C=C/c2ccc(C(F)(F)F)cc2)cs1)C(F)(F)F (configuration not stated)	?	-6%	7.9µM*	-2%
C(=C1NCCN1)c1cccc2ccccc12	·	·	·	-3%
COc1ccccc1OCC(=O)NC1CCCc2ccccc21 (configuration not stated)	21%	i	11µM*	13%
COc1ccc2[nH]c3c(c2c1)CCN1C(=O)C(CC(=O)NCC24CC5CC(CC(C5)C2)C4)C[C@H](C(=O)N(C(C)C)C(C)C)[C@@]31C (some centres not stated)	2%	-18%	10µM*	-3%

Screening results as filed in PubChem.
